# From PubChem BioAssay
# Several values for one entry are separate records, joined by “and”; a condition that tells them apart may be missing. Equal entries are not always repeated. Inconclusive results are not listed. For part of these data: Results with a measured potency or affinity are listed apart. The source holds several records for some structures; these can differ, active in one and inactive in another. Activity calls are given as the source filed them. Unless noted, how the calls were made is not given here.
# Columns and labels:
# [1] = polyglutamine-triggered caspase-3 activation inhibitors, cell-based (AID 1583); details: polyglutamine-induced caspase-3 activation, cell assay; stronger effect = higher value;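 tested at 10 µM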
# [2] = suppressors of polyQ aggregation in yeast, 75Q-TubU reporter (AID 1593); details: Yeast 75Q polyglutamine aggregation reporter
# [3] = rescue of polyQ-huntingtin neuronal dysfunction in worms, whole organism, C. elegans mechanosensory neurons, N-terminal huntingtin (AID 1599); details: touch response, stronger effect = higher value
# [4] = inhibitors of mitochondrial cytochrome c release, biochemical, purified mitochondria (AID 1603); details: stronger effect = lower value;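 further: mouse liver mitochondria challenged with calcium chloride; signal normalized to the plate average as 100%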
# [5] = inhibitors of polyQ protein aggregation (AID 1604); details: polyglutamine-induced protein aggregation inhibition assay; stronger effect = higher value; tested at 2.5 µM
# [6] = enhancers of glutamate uptake in motor neurons, MN-1 cell line (AID 1612); details: MN-1 motor neuron cells, stronger effect = higher value;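 further: tested at 1 µM final; 0% = mean of DMSO vehicle wells on each plate; positive means more glutamate uptake than control and negative means less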
# [7] = reducers of polyQ inclusions in PC12 cells, cell-based, NGF-treated PC12, GFPQ80 (AID 1614); details: PC12 NGF-treated GFP-polyQ80 inclusion reduction;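 further: lower means fewer inclusions and 0 means no inclusions at all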
# [8] = suppressors of polyglutamine aggregation in yeast, 75Q-TubH (AID 1616); details: S. cerevisiae 75Q-TubH polyglutamine aggregation suppression; stronger effect = higher value
# [9] = liver-stage malaria parasite growth inhibition, primary screen, cell-based, HepG2, luciferase luminescence, HepG2 viability (AID 624349; in the data active means parasite load remaining mostly below about 12%, no sharp cut-off; inactive means mostly above about 10%;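 further: 100% = mean of DMSO negative control wells on the same plate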); details: P. berghei liver stage in HepG2, luciferase luminescence, concentration not given here; parasite load remaining: stronger effect = lower value; viability: measured here: HepG2 viability without parasites
# [10] = differential killing of epithelial or mesenchymal cells, primary screen, imaging, PC-3E GFP, TEM4-18 mCherry, co-culture (AID 1345086;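 active means compounds killing one labelled cell type while sparing the other, by normalised counts and ratio limits, not self-fluorescent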;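 further: cells exposed to compound for 72 h before imaging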;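 on red/green cell ratio (normalised): normalised mesenchymal count divided by normalised epithelial count so high means epithelial killing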); details: imaging cell counts, at 1 µM
# [11] = sensitizers of A549 cells to miR-34 induction, primary screen, imaging, A549 dox-inducible miR-34, nuclei and caspase counts (AID 1347080;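 active means compounds whose cell count with miR-34 switched on is under 0.7 times the count with it off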); details: A549 miR-34 inducible, Hoechst nuclei count, 48 h
# [12] = circadian clock period modulators, cell-based, LOPAC library, luminescence reporter (AID 2774); details: circadian reporter cells, at 7 µM, actives lie on both sides;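 further: values are relative to mean of DMSO wells on each plate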
# [13] = tested on: Hepatitis C virus NS3 helicase; test: HCV NS3 helicase inhibitors, primary screen, biochemical, fluorescence polarization, LOPAC1280 library (AID 687035; in the data active means inhibition above about 37%); details: Purified HCV NS3 helicase, Cy5-dT15 ssDNA binding fluorescence polarization; stronger effect = higher value; concentration not given here
# [14] = Cy5 fluorescence quenching or enhancement artefacts, artefact control for HCV NS3 helicase inhibitor project, biochemical, LOPAC1280 (AID 687037); details: Cy5-DNA-NS3h complex fluorescence interference counterscreen
# [15] = tested on: Aerobactin synthetase IucA (Klebsiella pneumoniae); test: IucA aerobactin synthetase inhibitors, biochemical, Tocris library, absorbance (AID 1345561); details: purified IucA enzyme assay, absorbance (OD) read-out; stronger effect = lower value;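 tested at 8 µM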;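 further: 100% = enzyme without compound and 0% = no enzyme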
# [16] = tested on: Aerobactin synthetase IucA (Klebsiella pneumoniae, hypervirulent); test: IucA enzyme inhibition, biochemical, LOPAC library, absorbance readout (AID 1346212); details: IucA enzyme assay, absorbance (OD) readout; stronger effect = lower value;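 tested at 8 µM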;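 further: 100% = no compound wells and 0% = no enzyme wells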
# [17] = growth inhibition of DIPG glioma cells, dose response, cell-based, JHH-DIPG-1, MIPE4.0, CellTiter-Glo, qHTS (AID 1347062; cut-off not given, nearly all actives have AC50 up to about 27 µM); details: JHH-DIPG-1 viability, CellTiter-Glo ATP luminescence
# [18] = growth inhibition of DIPG glioma cells, dose response, cell-based, SU-DIPG-IV, MIPE4.0, CellTiter-Glo, qHTS (AID 1347063; cut-off not given, nearly all actives have AC50 up to about 30 µM;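 further: compound exposure lasted 48 hours before the viability readout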); details: SU-DIPG-IV viability, CellTiter-Glo ATP luminescence
# [19] = SU-DIPG-VI glioma cell viability, MIPE4.0 library, CellTiter-Glo luminescence, qHTS (AID 1347066; cut-off not given, nearly all actives have AC50 up to about 30 µM;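 further: cells exposed to compound for 48 hours before readout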); details: CellTiter-Glo ATP luminescence
# [20] = phospholipid biosynthesis inhibitors in animal cells, primary screen, cell-based, LOPAC library, screen 4 (AID 1347384); details: phospholipid biosynthesis inhibition screen, at 10 µM
# [21] = viability rescue of complex I mutant cybrids, primary screen, cell-based, galactose medium, ATP luminescence (AID 1645843;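 active means z-score of at least 1.8 in each of two replicates, scored against plate mean and spread of sample wells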;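 further: positive z means more ATP and so rescue of galactose-driven cybrid death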); details: complex I mutant cybrid cells, 72 h, stronger effect = higher value
# [22] = measured here: relative caspase fold change +Dox/-Dox
# [23] = measured here: total cells with miR-34 induction, stronger effect = lower value
# [24] = measured here: total cells without miR-34 induction
smiles,measurement,setting,value
O=C1CN=C(c2ccccc2Cl)c2cc([N+](=O)[O-])ccc2N1,inhibition,[1],12.9%
same,score,[2],0.89
same,rescue above control,[3],-2.29
same,cytochrome c release ratio,[4],0.98
same,inhibition of aggregation,[5],52.4%
same,glutamate uptake change,[6],-25.1%
same,inclusion score,[7],2
same,aggregation suppression score,[8],0.77
same,parasite load remaining,[9],52.7% (inactive)
same,viability,[9],99.8%
same,red/green cell ratio (normalised),[10]; actives lie on both sides,1.15 (inactive)
same,normalised cell number,[10]; measured here: epithelial PC-3E GFP cell survival,0.93
same,normalised cell number,[10]; measured here: mesenchymal TEM4-18 mCherry cell survival,1.07
same,fold change,[11]; stronger effect = lower value,0.845 (inactive)
same,fold change,[11]; [22],3.3
same,cell count,[11]; [23],10900
same,cell count,[11]; [24],12900
CC1=NN=C(c2ccc(N)cc2)c2cc3c(cc2C1)OCO3,period change,[12],0.095 h (inactive)
same,inhibition,[13],3% (inactive)
same,fluorescence ratio (interference),[14],1 (inactive)
same,remaining activity,[15],114% (inactive)
same,remaining activity,[16],78.1% (inactive)
same,outcome,[17],inactive
same,outcome,[18],inactive
same,outcome,[19],inactive
same,fold change,[11]; stronger effect = lower value,1.05 (inactive) and 1 (inactive)
same,fold change,[11]; [22],0.665 and 1.11
same,cell count,[11]; [23],10000 and 7840
same,cell count,[11]; [24],9520 and 7820
same,outcome,[20],inactive
same,z-score,[21],0.825 (inactive) and 4.29 (active)
CCOC(=O)c1ncn2c1[C@@H]1CCCN1C(=O)c1cc(OC)ccc1-2,period change,[12],-0.11 h (inactive)
same,inhibition,[13],0% (inactive)
same,fluorescence ratio (interference),[14],1 (inactive)
same,remaining activity,[15],125% (inactive)
same,remaining activity,[16],110% (inactive)
same,fold change,[11]; stronger effect = lower value,1.04 (inactive) and 0.964 (inactive)
same,fold change,[11]; [22],0.593 and 0.443
same,cell count,[11]; [23],9220 and 8750
same,cell count,[11]; [24],8880 and 9080
same,outcome,[20],inactive
same,z-score,[21],0.505 (inactive) and 0.115 (inactive)
